Experimental findings from the antibiotic and cytotoxicity screens of Wong et al. (2023) are described below.

The campaign covered roughly 39,000 compounds. About 3,300 (8.5%) were called active. Only a selection was taken, and actives are over-represented in it overall.

The subject of the assay is HepG2. Briefly: cytotoxicity call (relative viability < 0.9). To be noted: 10 µM.
Regarding `Cc1ccc(S(=O)(=O)NC2=NCN(CCN3CCOCC3)CN2)cc1`, the cytotoxicity call is “inactive”.
The same measure for `COCCOC(=O)N1C(=O)[C@@]2(c3ccccc31)[C@H](C(=O)Nc1nc3ccccc3s1)[C@H]1C(=O)O[C@H](c3ccccc3)[C@H](c3ccccc3)N1[C@@H]2c1ccc(OCCO)cc1`: “inactive”; for `C[C@@H]1CCCCO[C@@H](CN(C)S(=O)(=O)c2cccs2)[C@@H](C)CN([C@@H](C)CO)C(=O)c2cc(NC(=O)Nc3ccc(C(F)(F)F)cc3)ccc2O1`: “inactive”; for `Cc1ccc(S(=O)(=O)N(C)C[C@@H]2Oc3ccc(NS(=O)(=O)c4cccs4)cc3CC(=O)N([C@H](C)CO)C[C@@H]2C)cc1`: “inactive”.
On to `C[C@@H]1CN([C@@H](C)CO)C(=O)c2cc(NC(=O)Nc3ccc4c(c3)OCO4)ccc2O[C@@H](C)CCCCO[C@H]1CN(C)C(=O)Nc1ccc(C(F)(F)F)cc1`, for which the cytotoxicity call is “inactive”.
With `C[C@@H]1CN([C@@H](C)CO)C(=O)c2cc(NC(=O)CCC(F)(F)F)ccc2O[C@@H](C)CCCCO[C@H]1CN(C)S(=O)(=O)c1ccc(F)cc1` the entry was “inactive”.
Take `O=C(C[C@H]1CC[C@H]2[C@@H](COC[C@@H](O)CN2S(=O)(=O)c2ccccc2Cl)O1)NCCc1ccncc1`: the cytotoxicity call is “inactive”.
The same measure for `O=C(C[C@@H]1C[C@H]2c3cc(NS(=O)(=O)c4ccc(F)cc4)ccc3O[C@H]2[C@H](CO)O1)NC1CCCCC1`: “inactive”.
The same measure for `CCCNC(=O)Nc1ccc2c(c1)OC[C@H](C)N(Cc1ccc(-c3ccccn3)cc1)C[C@@H](C)[C@@H](OC)CN(C)C2=O`: “inactive”; for `COc1ccc(C#Cc2ccc3c(c2)O[C@H](CN(C)C(C)=O)[C@@H](C)CN([C@@H](C)CO)S3(=O)=O)cc1`: “inactive”.
The same measure for `C[C@@H]1CN([C@@H](C)CO)C(=O)c2cc(NC(=O)CCN3CCOCC3)ccc2O[C@H]1CN(C)CC1CCCCC1`: “inactive”.
In the case of `Cc1noc(C)c1NC(=O)Nc1ccc2c(c1)CC(=O)N([C@H](C)CO)C[C@@H](C)[C@@H](CN(C)CC1CC1)O2`, the cytotoxicity call was “inactive”.
For `C[C@@H]1CN([C@H](C)CO)C(=O)Cc2cc(NC(=O)CCC(F)(F)F)ccc2O[C@H]1CN(C)Cc1ccc(C(F)(F)F)cc1`, the cytotoxicity call was “active”.
The same measure for `C[C@@H]1CN([C@@H](C)CO)C(=O)Cc2cc(NS(C)(=O)=O)ccc2O[C@@H]1CN(C)Cc1ccc(C(F)(F)F)cc1`: “inactive”; for `Cc1noc(C)c1S(=O)(=O)N(C)C[C@@H]1OCCCC[C@@H](C)Oc2ccc(NC(=O)Nc3cccc4ccccc34)cc2C(=O)N([C@H](C)CO)C[C@@H]1C`: “inactive”; for `CN1C(=O)c2cc(NC(=O)C3CCOCC3)ccc2OC[C@@H]2O[C@@H](CC(=O)NCc3ccc4c(c3)OCO4)CC[C@H]21`: “inactive”.
With `CCN1CCCC1CNC(=O)c1cc(S(=O)(=O)CC)c(N)cc1OC` (stereo not drawn) the entry was “active”; with `COc1ccc(CN(C)C[C@@H]2Oc3ccc(NC(=O)Nc4ccc(C(F)(F)F)cc4)cc3CC(=O)N([C@@H](C)CO)C[C@@H]2C)cc1`, “inactive”.
With `C[C@@H]1CN([C@@H](C)CO)C(=O)c2cc(NC(=O)Cc3ccccc3)ccc2O[C@@H]1CN(C)Cc1ccc(C(=O)Nc2ccccc2N)cc1` the entry was “inactive”; with `CC(C)NC(=O)N(C)C[C@@H]1Oc2c(NS(=O)(=O)c3ccc(Cl)cc3)cccc2C(=O)N([C@H](C)CO)C[C@@H]1C`, “inactive”.
In the case of `CC(C)(C)C(=O)C[C@@H](Nc1ccccc1)c1ccc(Cl)cc1`, the cytotoxicity call was “inactive”.
Turning to `O=C1NC(=O)[C@@]2(CCOc3ccc(F)cc32)N1`, the cytotoxicity call is “inactive”.
With `CCc1nn(CCCN2CCN(c3cccc(Cl)c3)CC2)c(=O)n1CCOc1ccccc1` the entry was “active”.
The same measure for `Cc1ccc(S(=O)(=O)Nc2ccc3c(c2)CC(=O)N([C@H](C)CO)C[C@H](C)[C@@H](CN(C)Cc2ccc(C(F)(F)F)cc2)O3)cc1`: “inactive”; for `C[C@@H]1CCCCO[C@@H](CN(C)C(=O)Nc2ccc(C(F)(F)F)cc2)[C@H](C)CN([C@H](C)CO)C(=O)c2cc(NS(C)(=O)=O)ccc2O1`: “inactive”.
In the case of `C[C@H](CO)N1C[C@H](C)[C@@H](CN(C)C(=O)Nc2ccc3c(c2)OCO3)OCCCC[C@H](C)Oc2ccc(NS(=O)(=O)c3ccc(Cl)cc3)cc2C1=O`, the cytotoxicity call is “inactive”.
In the case of `O=C(N[C@@H](c1ccc(-c2ccccc2)cc1)c1cnccn1)C1CCN(CCCOc2ccccc2)CC1`, the cytotoxicity call is “active”.
With `CC(=O)NCCCS(=O)(=O)O`, the cytotoxicity call is “inactive”.
With `COc1ccc(S(=O)(=O)N(C)C[C@H]2Oc3ccc(NS(=O)(=O)c4ccc(C)cc4)cc3CC(=O)N([C@H](C)CO)C[C@@H]2C)cc1` the entry was “inactive”; with `C[C@H](CO)N1C[C@H](C)[C@@H](CN(C)C(=O)C2CCCCC2)OCCCC[C@H](C)Oc2ccc(NC(=O)Nc3cccc4ccccc34)cc2C1=O`, “inactive”; with `Cc1ccc(S(=O)(=O)N(C)C[C@@H]2OCCCC[C@@H](C)Oc3ccc(NC(=O)Nc4ccc(C(F)(F)F)cc4)cc3C(=O)N([C@@H](C)CO)C[C@@H]2C)cc1`, “inactive”.
The same measure for `C[C@H]1CCCCO[C@H](CN(C)Cc2ccc(Cl)c(Cl)c2)[C@@H](C)CN([C@@H](C)CO)C(=O)c2cc(NC(=O)Nc3ccc(C(F)(F)F)cc3)ccc2O1`: “inactive”.
With `Cc1ccc(S(=O)(=O)N(C)C[C@@H]2OCCCC[C@@H](C)Oc3ccc(NC(=O)Cc4ccccc4)cc3C(=O)N([C@H](C)CO)C[C@@H]2C)cc1` the entry was “inactive”.
Regarding `CC(C)[C@H]1CC[C@@H](C)C[C@@H]1NC(=O)c1cccc2ccccc12`, the cytotoxicity call is “inactive”.
With `C[C@@H]1CN([C@@H](C)CO)C(=O)c2cccc(NS(C)(=O)=O)c2O[C@H]1CN(C)C(=O)Nc1ccc(F)cc1` the entry was “inactive”; with `O=C(C[C@@H]1CC[C@H](NS(=O)(=O)c2ccccc2F)[C@@H](CO)O1)NCCCN1CCOCC1`, “inactive”; with `C[C@@H]1CCCCO[C@@H](CN(C)Cc2ccncc2)[C@H](C)CN([C@H](C)CO)C(=O)c2cc(NC(=O)Nc3ccccc3)ccc2O1`, “inactive”.
With `C[C@@H]1CCCCO[C@@H](CN(C)CC2CCCCC2)[C@@H](C)CN([C@@H](C)CO)C(=O)c2cc(NC(=O)CCC(F)(F)F)ccc2O1` the entry was “inactive”; with `COc1ccc(C(=O)Nc2ccc(CN3C(=O)[C@@]4(O[C@@H](CC(=O)N(CCO)Cc5ccccc5)[C@H]([Si](C)(C)c5ccc(OC)cc5)[C@H]4C)c4ccccc43)cc2)cc1`, “inactive”; with `COc1ccc(CN(C)C[C@H]2Oc3c(NC(=O)CCCCCC(=O)Nc4ccccc4N)cccc3C(=O)N([C@@H](C)CO)C[C@@H]2C)cc1`, “active”.
With `C[C@H](CO)N1C[C@H](C)[C@@H](CN(C)Cc2ccc(Cl)c(Cl)c2)Oc2c(NC(=O)Nc3ccc(F)cc3)cccc2C1=O` the entry was “inactive”.
As to `C[C@@H]1CN([C@H](C)CO)C(=O)Cc2cc(NC(=O)Nc3ccc(C(F)(F)F)cc3)ccc2O[C@@H]1CN(C)Cc1ccc(Cl)c(Cl)c1`, the cytotoxicity call is “active”.
With `C[C@@H]1CN([C@H](C)CO)C(=O)Cc2cc(NC(=O)Nc3ccc(C(F)(F)F)cc3)ccc2O[C@@H]1CN(C)S(C)(=O)=O` the entry was “inactive”.
With `CC(C)NC(=O)N(C)C[C@H]1Oc2c(NS(=O)(=O)c3ccccc3)cccc2C(=O)N([C@H](C)CO)C[C@@H]1C` the entry was “inactive”; with `CO[C@@H]1CN(C)C(=O)c2ccc(NS(=O)(=O)c3ccccc3)cc2OC[C@H](C)N(C(=O)NC(C)C)C[C@@H]1C`, “inactive”; with `COc1cccc(-c2ccc3c(c2)O[C@H](CN(C)C(=O)C2CCOCC2)[C@@H](C)CN([C@@H](C)CO)S3(=O)=O)c1`, “inactive”.
With `O=C(C[C@H]1CC[C@H]2[C@@H](COC[C@H](O)CN2C(=O)Nc2ccc(Cl)cc2)O1)NCCc1ccncc1`, the cytotoxicity call was “inactive”.
`C[C@@H]1CN([C@@H](C)CO)C(=O)c2cc(/C=C/c3ccccc3)cnc2O[C@H]1CN(C)C(=O)Nc1ccc(C(F)(F)F)cc1`: the cytotoxicity call was “inactive”.
As for `CC(C)(CO)c1cc2cc(NC(=O)C3(c4ccc5c(c4)OC(F)(F)O5)CC3)c(F)cc2n1C[C@@H](O)CO`, the cytotoxicity call was “inactive”.
The same measure for `C[C@@H]1CN([C@H](C)CO)C(=O)c2cccc(NS(=O)(=O)c3ccc(F)cc3)c2O[C@H]1CN(C)Cc1ccc(-c2ccccc2)cc1`: “active”; for `C[C@H](CO)N1C[C@H](C)[C@H](CN(C)C(=O)NC2CCCCC2)Oc2c(NC(=O)C3CC3)cccc2C1=O`: “inactive”.
With `O=C(C[C@@H]1C=C[C@H](NC(=O)c2cnccn2)[C@@H](CO)O1)NCc1ccccc1F` the entry was “inactive”; with `COc1ccc2c3c([nH]c2c1)[C@H](CO)N(Cc1ccc(cc1)Cl)C[C@]13CN(CCc2ccccc2)C1`, “active”; with `NC(=O)NN=Cc1ccc([N+](=O)[O-])o1`, “active”.
`C[C@@H]1CN([C@@H](C)CO)C(=O)c2cccc(NS(=O)(=O)c3ccccc3)c2O[C@@H]1CN(C)Cc1ccc(Cl)c(Cl)c1`: the cytotoxicity call was “inactive”.
Take `Cc1noc(C)c1S(=O)(=O)N(C)C[C@H]1OCCCC[C@@H](C)Oc2ccc(NC(=O)Nc3ccc(C(F)(F)F)cc3)cc2C(=O)N([C@@H](C)CO)C[C@@H]1C`: the cytotoxicity call is “inactive”.
With `C[C@H](CO)N1C[C@H](C)[C@H](CN(C)C(=O)NC2CCCCC2)Oc2c(NS(=O)(=O)c3cn(C)cn3)cccc2C1=O` the entry was “inactive”.
On to `C[C@H](CO)N1C[C@H](C)[C@H](CN(C)C(=O)Nc2ccccc2)Oc2ccc(NC(=O)C3CC3)cc2CC1=O`, for which the cytotoxicity call was “inactive”.
The same measure for `C[C@@H]1CCCCO[C@@H](CN(C)Cc2ccccc2)[C@@H](C)CN([C@H](C)CO)C(=O)c2cc(NC(=O)CCCCCC(=O)Nc3ccccc3N)ccc2O1`: “inactive”.
The same measure for `COC(=O)CC[C@H]1CCCNC1`: “inactive”.
Turning to `COc1ccc(NC(=O)N(C)C[C@@H]2OCCCC[C@H](C)Oc3ccc(NS(=O)(=O)c4ccc(Cl)cc4)cc3C(=O)N([C@@H](C)CO)C[C@@H]2C)cc1`, the cytotoxicity call is “inactive”.
In the case of `CC1=CC2(CO)C(=O)[C@]3(CO3)C1[C@H]1[C@]2(C)C=C(CO)C(=O)[C@]12CO2` (stereo partly drawn), the cytotoxicity call is “inactive”.
The same measure for `C[C@H]1CN([C@@H](C)CO)C(=O)Cc2cc(NS(=O)(=O)c3cn(C)cn3)ccc2O[C@@H]1CN(C)Cc1ccccc1`: “inactive”.
